Tests used:
Experiment in all cases: log2 ratio of Biotin-Ahx-Ub-VS probe labelling (compound/DMSO); higher = less target engagement, active = hit call of the paper (q ≤ 0.05, log2 ratio ≤ -1)
Details in all cases: treatment time: 3 h
[1] = compound: CCC1N(CCc2sccc12)C(=O)CCl
Method in brief: (§1)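 HEK293T lysate (495 µg per sample, in Tris/CHAPS/IGEPAL buffer with protease inhibitors) was exposed in triplicate to compound at 50 or 200 µM, or to DMSO, for 3 h, then to Biotin-Ahx-Ub-VS (0.5 µM final) for 1 h. The labelled DUBs were enriched on NeutrAvidin, digested with LysC and trypsin, and analysed by diaPASEF LC-MS/MS. Average base-two log ratios of compound over DMSO came from median-normalised label-free quantities by unpaired t-test. Only proteins with at least 2 unique peptides were used.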

[2] = compound: CN1c2ccccc2C(CS1(=O)=O)NC(=O)CCl
Method in brief: as §1

[3] = compound: Cl.ClCC(=O)N1CCc2ncncc2C1
Method in brief: as §1

[4] = compound: Cl.Cn1ncc2C(CCCc12)NC(=O)CCl
Method in brief: as §1

[5] = compound: ClCC(=O)NC1CCOc2ccccc12
Method in brief: as §1

[6] = compound: ClCC(=O)NC1CCCc2ccccc12
Method in brief: (§2)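 Values are average ratios of compound to vehicle from an unpaired t-test, limited to proteins with at least two unique peptides. HEK293T lysate (495 µg per sample, in Tris/CHAPS/IGEPAL buffer with protease inhibitors) was exposed in triplicate to a concentration series of compound or to vehicle for 3 h, then to Biotin-Ahx-Ub-VS at 0.5 µM final for 1 h. Labelled deubiquitinases were enriched on NeutrAvidin, digested with LysC and trypsin, and analysed by diaPASEF LC-MS/MS. Ratios are given on a log2 scale from Spectronaut label-free protein quantities normalised to the global median.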

[7] = compound: ClCC(=O)N[C@@H]1CCCc2ccccc12
Method in brief: as §2

[8] = compound: ClCC(=O)N[C@H]1CCCc2ccccc12
Method in brief: as §2

[9] = compound: CCC1N(CCc2cc(OC)c(Cl)cc12)C(=O)CCl
Method in brief: as §1

[10] = compound: CCCC1N(CCc2cc(OC)c(OC)cc12)C(=O)CCl
Method in brief: as §1

[11] = compound: CN(Cc1cccc(Br)c1)C(=O)CCl
Method in brief: as §1

[12] = compound: CN(Cc1cccc(OCc2ccccc2C)c1)C(=O)CCl
Method in brief: as §1

[13] = compound: CN(Cc1ccccc1)C(=O)CCl
Method in brief: as §1

[14] = compound: COc1ccc(CN(C)C(=O)CCl)cc1
Method in brief: as §1

[15] = compound: COc1cccc(CN(CCCc2ccccc2)C(=O)CCl)c1
Method in brief: as §1

[16] = compound: ClCC(=O)N1CCc2cc(Cl)c(Cl)cc2C1
Method in brief: as §1

[17] = compound: ClCC(=O)N1CCc2nc(ncc2C1)-c1ccccc1
Method in brief: as §1

[18] = compound: ClCC(=O)N1CCc2nocc2C1
Method in brief: as §1

[19] = compound: ClCC(=O)N1CCc2scc(Br)c2C1
Method in brief: as §1

[20] = compound: ClCC(=O)NC(C1CCCC1)c1cccs1
Method in brief: as §1

Measured: log2 ratio of Biotin-Ahx-Ub-VS probe labelling

FAM105A (UniProt Q9NUU6)
Chain of UniProt Q9NUU6 (Q9NUU6 whole entry): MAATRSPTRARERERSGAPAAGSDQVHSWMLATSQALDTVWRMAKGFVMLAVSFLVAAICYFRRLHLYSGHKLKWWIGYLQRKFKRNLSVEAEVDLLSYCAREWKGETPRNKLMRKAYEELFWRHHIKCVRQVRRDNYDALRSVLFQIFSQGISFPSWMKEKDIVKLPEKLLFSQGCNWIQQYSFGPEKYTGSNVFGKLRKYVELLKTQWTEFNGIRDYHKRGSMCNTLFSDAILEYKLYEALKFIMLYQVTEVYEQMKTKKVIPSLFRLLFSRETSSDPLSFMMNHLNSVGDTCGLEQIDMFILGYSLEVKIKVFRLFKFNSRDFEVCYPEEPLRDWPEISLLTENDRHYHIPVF
inactive: [1]; compound concentration: 50uM -0.137 | [1]; compound concentration: 200uM -0.0129 | [2]; compound concentration: 50uM 0.0298 | [2]; compound concentration: 200uM 0.102 | [3]; compound concentration: 50uM -0.0634 | [3]; compound concentration: 200uM -0.355 | [4]; compound concentration: 50uM -0.00158 | [4]; compound concentration: 200uM -0.0665 | [5]; compound concentration: 50uM -0.0638 | [5]; compound concentration: 200uM -0.105 | [6]; compound concentration: 0.78uM 0.0819 | [6]; compound concentration: 1.56uM 0.102 | [6]; compound concentration: 3.13uM -0.00663 | [6]; compound concentration: 6.25uM 0.0556 | [6]; compound concentration: 12.5uM 0.00386 | [6]; compound concentration: 25uM -0.153 | [6]; compound concentration: 50uM 0.14 | [6]; compound concentration: 100uM -0.0653 | [6]; compound concentration: 200uM 0.157 | [7]; compound concentration: 0.78uM 0.0146 | [7]; compound concentration: 1.56uM 0.139 | [7]; compound concentration: 3.13uM 0.288 | [7]; compound concentration: 6.25uM 0.071 | [7]; compound concentration: 12.5uM -0.0354 | [7]; compound concentration: 25uM -0.00679 | [7]; compound concentration: 50uM 0.0826 | [7]; compound concentration: 100uM 0.0658 | [7]; compound concentration: 200uM -0.0519 | [8]; compound concentration: 0.78uM 0.122 | [8]; compound concentration: 1.56uM -0.0166 | [8]; compound concentration: 3.13uM 0.227 | [8]; compound concentration: 6.25uM 0.317 | [8]; compound concentration: 12.5uM 0.0169 | [8]; compound concentration: 25uM 0.0586 | [8]; compound concentration: 50uM -0.064 | [8]; compound concentration: 100uM 0.0853 | [8]; compound concentration: 200uM 0.091 | [9]; compound concentration: 50uM 0.0998 | [9]; compound concentration: 200uM -0.0916 | [10]; compound concentration: 50uM -0.253 | [10]; compound concentration: 200uM -0.175 | [11]; compound concentration: 50uM -0.187 | [11]; compound concentration: 200uM -0.00846 | [12]; compound concentration: 50uM -0.255 | [12]; compound concentration: 200uM -0.114 | [13]; compound concentration: 50uM -0.198 | [13]; compound concentration: 200uM 0.0229 | [14]; compound concentration: 50uM -0.0227 | [14]; compound concentration: 200uM -0.0524 | [15]; compound concentration: 50uM -0.219 | [15]; compound concentration: 200uM -0.197 | [16]; compound concentration: 50uM 0.119 | [16]; compound concentration: 200uM -0.429 | [17]; compound concentration: 50uM -0.124 | [17]; compound concentration: 200uM -0.242 | [18]; compound concentration: 50uM -0.252 | [18]; compound concentration: 200uM -0.149 | [19]; compound concentration: 50uM 0.049 | [19]; compound concentration: 200uM -0.0833 | [20]; compound concentration: 50uM 0.0872 | [20]; compound concentration: 200uM 0.0369

— the supplement of paper PMC11732987, “Enantioselective OTUD7B fragment discovery through chemoproteomics screening and high-throughput optimisation” (Communications Chemistry, 2025)
